Assay outcomes: PubChem BioAssay, several laboratories
This is a sample that favours compounds with a hit; in the whole collection about 3.3% have one here.
PHOSPHO1 inh: PHOSPHO1 (human) inhibition; hit rate 1.1% among 290,000; recombinant PHOSPHO1, absorbance phosphatase assay; Q8TCT1; AID 1565; inhibition, % at 13.3 µM; in the data active means inhibition above about 60%
Target sequence (Q8TCT1 whole entry, looked up): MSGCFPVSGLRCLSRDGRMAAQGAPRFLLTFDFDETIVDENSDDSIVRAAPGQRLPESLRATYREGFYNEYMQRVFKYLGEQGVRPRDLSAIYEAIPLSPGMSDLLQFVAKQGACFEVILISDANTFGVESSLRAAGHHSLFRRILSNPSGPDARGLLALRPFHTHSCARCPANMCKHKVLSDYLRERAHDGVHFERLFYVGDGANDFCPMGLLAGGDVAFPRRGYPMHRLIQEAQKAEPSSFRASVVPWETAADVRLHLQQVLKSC
KCC2 mod: modulates chloride dependent transport by human KCC2 | B-score of Tl+ flux slope (higher = more flux/activation; lower = inhibition) at 10 µM | Q9H2X9 | KCC2 cells, thallium flux FluoZin-2 fluorescence | hit rate 2.2% among 190,000;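 active means thallium flux slope and its plate-corrected score both differing from the plate sample mean at a set confidence after two filtering rounds, in either direction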;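 further: slope of fluorescence scaled to starting intensity during 10 to 20 s after thallium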
Efflux pump mplx: antifungal efflux pump inhibition, Nile Red retention; S. cerevisiae Candida pump triplex; inhibition, % at 10 µM; hit rate 0.44% among 330,000;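 active means plate passing quality check with inhibition over a set limit, or well fluorescence over plate mean plus 4 SD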;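 further: Nile Red retained in pooled yeast measured as flow cytometry median fluorescence; 0% = buffer negative control and 100% = Enniatin B positive control; higher means more Nile Red kept so more efflux inhibition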
Cardio protect: modulators protecting cardiomyocytes from myocardial damage. H9c2 cardiomyocytes, H2O2 injury protection, ATPLite, 2 h. protection from H2O2 cell death, % at 20 µM. hit rate 0.63% among 360,000;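 active means compounds giving at least 50% protection of heart cells from peroxide-induced death in the single-dose screen, raw or plate-pattern-corrected value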;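 further: 0% = DMSO wells with peroxide and 100% = DMSO wells without peroxide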
Calb FLC: affects C. albicans growth with fluconazole; C. albicans CaCi-2 (fluconazole-resistant clinical isolate) + fluconazole, Alamar Blue growth, 48 h; growth inhibition, % (no concentration beside the values); hit rate 0.57% among 300,000; AID 1979;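 active means growth inhibition above about 58% in most replicates, limit read from the data, passing the limit was not always enough; inconclusive means exactly half the replicates above a set limit; inactive means most replicates below a set limit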;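 further: all wells also contain fluconazole at 8 µg/ml as a sub-toxic cotreatment; 0% = median of DMSO wells and 100% = median of geldanamycin control wells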
KCC2 sec1: confirmation of human KCC2 transport modulators; AID 1713; HEK293-KCC2, thallium flux, FluoZin2 fluorescence; active compounds read high; shares compounds with KCC2 mod; hit rate 15% among 3,700; normalised thallium flux (F/F0 slope) at 10 µM;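 active means thallium flux slope above the same plate's solvent-only control mean plus 3 SD; inconclusive means the two replicate wells disagree; inactive means no significant difference from solvent-only control wells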
KCC2 bumet counter: thallium flux despite bumetanide block in KCC2 cells, secondary assay 3; shares compounds with KCC2 mod; HEK293-KCC2 + bumetanide/ouabain, thallium flux FluoZin2; active compounds read high; normalized thallium flux at 10 µM; hit rate 49% among 3,700; AID 1714;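 active means thallium entry rate above the same plate's blocked-transporter control wells by more than 3 SD; inconclusive means the two repeat wells disagree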;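 further: raw slope of fluorescence over initial fluorescence between 10 and 20 s after thallium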
KCC2 secondary2: KCC2 (human) modulation, second secondary assay; HEK293-KCC2, thallium flux FluoZin2 fluorescence; actives lie on both sides; F/F0 rise rate, 10–20 s post-thallium; shares compounds with KCC2 mod; hit rate 23% among 3,700; normalized thallium flux at 10 µM;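 active means thallium flux slope more than 3 SD above or below the plate's solvent-only control mean, mostly below; inconclusive means the two repeat wells disagreed; inactive means no significant shift from solvent-only controls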;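 further: raw slope with 0.1% DMSO as baseline and bumetanide as block control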
HEK293 Tl flux: acts in parental HEK cells, KCC2 counter-screen | HEK293 parental cells, thallium flux FluoZin2, ouabain; baseline-ratio fluorescence slope, 10–20 s after thallium | thallium flux rate (normalised fluorescence) at 10 µM | shares compounds with KCC2 mod | hit rate 46% among 3,700;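 active means thallium flux rate significantly above the same plate's solvent-only control wells, beyond their mean plus 3 SD; inconclusive means the two replicate wells gave conflicting results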
KCC2 ouabain: confirmation of human KCC2 modulators with ouabain. raw Tl+ flux slope (below DMSO = inhibition, above = activation) at 10 µM. hit rate 48% among 3,700. shares compounds with KCC2 mod. HEK293-KCC2, thallium flux FluoZin2 fluorescence; bidirectional: low = inhibitor, high = activator;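 active means thallium flux slope beyond 3 SD from same-plate DMSO control mean in most replicates, usually higher, sometimes lower; inconclusive means repeat tests gave conflicting results; inactive means no significant difference from controls in most replicates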;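 further: slope of initial-normalized fluorescence between seconds 10 and 20 after thallium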
HEK counter2: counter-screen for KCC2 modulators: effect in parental HEK293 cells | shares compounds with KCC2 mod | thallium flux FluoZin-2 fluorescence slope | thallium flux slope at 10 µM | hit rate 33% among 3,700;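 active means thallium flux slope above the same plate's solvent-control mean plus 3 SD in both duplicate wells; inconclusive means duplicate wells that disagreed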;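 further: run without ouabain in cells lacking the KCC2 cotransporter; slope of fluorescence scaled to its starting value between 10 and 20 s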
* hit, by the source's call; ? = inconclusive; . = no result given.

SMILES	PHOSPHO1 inh	KCC2 mod	Efflux pump mplx	Cardio protect	Calb FLC	KCC2 sec1	KCC2 bumet counter	KCC2 secondary2	HEK293 Tl flux	KCC2 ouabain	HEK counter2
COn1c(SC2CCCCC2)nc2ccccc2c1=O	-8	2.6*	0	-6	38	?	0.014*	0.027	0.012*	?	0.0099
COCCN1C(=O)/C(=C/c2ccc(OCc3ccc(C(=O)O)cc3)c(OC)c2)SC1=Nc1ccccc1	-8	-5.7*	0	9	41	0.0074	0.0051	0.022*	0.0066	0.013*	0.0094
COc1cc(CC(=O)Nc2ccc(S(=O)(=O)Nc3ncccn3)cc2)cc(OC)c1OC	18	-4*	0	-5	3	0.0095	0.0063	0.034	0.0095*	0.02	0.012
Cc1ccc(C(=O)CSC2=C(C#N)C(c3ccco3)C3=C(CCCC3=O)N2)cc1 (centres undefined)	-11	-3.6	0	9	29	.	.	.	.	.	.
Fc1ccc(N2CCN(C(=S)NCC3CCCO3)CC2)cc1 (centres undefined)	4	-2.6*	0	-2	12	0.0067	0.0059	0.028	0.0063	?	0.0094
CN1C[C@@H]2[C@@H]3C(=O)N(Cc4ccccc4)C(=O)[C@@H]3[C@](Cc3ccccc3)(C1=O)N2C(=O)c1ccc(C(C)(C)C)cc1	.	.	.	-14	.	.	.	.	.	.	.
CCc1nc(SCC(=O)NCc2ccccc2)c2c(=O)n(C)c(=O)n(C)c2n1	10	.	0	38	-8	.	.	.	.	.	.
O=C(Nc1cnc2ccccc2c1)c1cccc(-n2cnnn2)c1	26	-2.4	0	15	1	.	.	.	.	.	.
COc1cc2c(cc1NC(=O)CSc1ccccn1)oc1ccccc12	39	-4.8*	0	-9	-5	0.008	0.0059	0.028	0.007	0.019	0.0085
C[C@@H]1CN([C@@H](C)CO)C(=O)CCCn2nncc2CO[C@H]1CN(C)Cc1cccnc1	.	.	.	11	.	.	.	.	.	.	.
CCOC(=O)c1sc(-c2ccc(Cl)cc2)nc1O	-13	15*	0	-2	-2	0.0096	0.022*	0.032	0.011*	0.024	?
COc1ccc(-c2csc(NC(=S)NC(=O)c3cccs3)n2)cc1OC	1	31*	.	15	-3	0.01*	0.046*	0.056*	0.044*	0.048*	0.044*
COc1ccc(OC)c(NC(=O)C(=O)NNC(=O)c2cccs2)c1	-4	9.9*	0	3	13	0.015*	0.063*	0.034	0.022*	0.04*	0.015*
c1ccc(CSC2=NNC(c3ccccn3)S2)cc1 (centres undefined)	18	28*	0	46	5	?	0.026*	?	0.015*	0.025*	0.018*
COc1ccc(CNC(=O)COC(=O)c2ccc(S(=O)(=O)N3CCCCC3)cc2)cc1	.	.	0	3	.	.	.	.	.	.	.
O=C(NC(=S)N(CCO)Cc1ccccc1)c1cc(Br)ccc1Cl	-27	10*	0	6	26	0.015*	0.039*	0.033	?	0.033*	0.012
COc1cc(/C=N/Nc2nc(N3CCCC3)nc(N3CCCC3)n2)ccc1O	-29	-1.4	0	6	0	.	.	.	.	.	.
CCc1ccc(-c2nc(CS(=O)CC(=O)NCc3cccnc3)c(C)o2)cc1 (centres undefined)	-6	4.4*	0	1	2	0.0052	0.0048	?	0.0076	?	0.011
O=C(O)Cc1sc(Nc2ccccc2)nc1-c1ccc(Cl)cc1	-98	-6.7*	0	7	-22	0.0083	0.01*	0.033	0.0075	?	0.011
C/C(=N/NC(=O)c1cc(-c2ccc(Cl)s2)[nH]n1)c1ccco1	51	10*	0	-4	13	0.0077	0.0096*	0.029	0.013*	0.021	?
Cc1cc(C)c(S(=O)(=O)/N=C2/C=C(SCC(=O)O)C(=O)c3ccccc32)cc1C	-18	-4.2*	.	-21	.	0.0061	0.007*	?	0.0072	0.018	0.011
O=c1[nH]c(CSc2nc3ccccc3s2)nc2cc(Cl)ccc12	-50	6.2*	0	.	12	0.011	0.014*	0.033	?	?	0.011
Cc1cccc(OCCSc2nc(N)cc(N)n2)c1	33	-0.22	0	8	3	.	.	.	.	.	.
O=C(Cc1ccc(S(=O)(=O)N2CCOCC2)s1)N1CCN(S(=O)(=O)c2ccc(Cl)cc2)CC1	.	.	0	-10	.	.	.	.	.	.	.
COC(=O)C1CC2=C(CCCC2=O)N(c2ccccc2)C1=O (centres undefined)	.	.	.	1	.	.	.	.	.	.	.
SMILES	PHOSPHO1 inh	KCC2 mod	Efflux pump mplx	Cardio protect	Calb FLC	KCC2 sec1	KCC2 bumet counter	KCC2 secondary2	HEK293 Tl flux	KCC2 ouabain	HEK counter2
CCCc1nnc(SCC(=O)N2CCOCC2)n1CCCOC	-22	8*	0	8	-3	0.0065	0.005	0.03	0.0076	0.018	0.01
Cc1cnc(C(=O)OCC(=O)Nc2ncc(Cl)cc2Cl)cn1	.	.	0	-4	.	.	.	.	.	.	.
Cc1ccc(-c2n[nH]c(=S)n2/N=C/c2cccn2C)cc1	27	5.2*	0	1	20	0.012	0.031*	0.034	0.0093*	0.026	0.011*
CCCN1Cc2cccc(C(=O)Nc3ccc(C)cc3)c2C1=O	11	.	0	0	7	0.0058	0.0043	0.028	0.0073	0.018	0.0099
NC(=O)SCC(=O)Nc1ccc(Cl)c(Cl)c1	32	.	0	-8	.	0.0073	0.013*	0.026*	0.01*	0.019	?
C=CCn1c(-c2ccc(Cl)cc2)c[nH]c1=S	94*	5.2*	0	-14	-21	?	0.029*	0.034	0.011*	0.026	?
O=c1cc(CSc2nnc(Nc3ccccc3F)s2)nc2sccn12	32	-0.088	0	40	3	.	.	.	.	.	.
O=C(NC(=S)Nc1ccccc1)c1ccc(Br)o1	-35	111*	0	-4	6	0.046*	0.19*	0.062*	0.1*	0.13*	0.036*
O=C(NCCc1ccccc1)C(=O)NCC1CCCN1S(=O)(=O)c1cccs1 (centres undefined)	.	.	0	9	-1	.	.	.	.	.	.
